# According to PubChem BioAssay:
# Inconclusive results are not listed. The source made the active and inactive calls.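 The calls were made as follows, unless noted: active = percent response above a set limit, the screen-wide mean plus 3 SD (cut at about 130% in these data); inactive = the rest.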
# Legend:
# [1] = yeast TOR pathway RPL19A-GFP modulators, primary screen, cell-based, S. cerevisiae, multiplex flow cytometry (AID 1862; in the data active = percent of DMSO control GFP below about 86%;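 also: lower values mimic rapamycin by blocking the RPL19A rise seen in DMSO cells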); conditions: S. cerevisiae RPL19A-GFP strain, flow cytometry fluorescence, 3 h; at 10 µM; stronger effect = lower value
# [2] = modulators of MEP2-GFP levels in yeast, primary screen, S. cerevisiae, multiplex flow cytometry (AID 1867;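 active = GFP response, as percent of the DMSO control, above the screen-wide mean plus 3 SD, about 139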;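 also: median GFP channel fluorescence of barcode-gated MEP2-GFP cells measured by flow cytometry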); conditions: S. cerevisiae MEP2-GFP strain, 3 h, at 10 µM, stronger effect = higher value, 100% means same as DMSO wells
# [3] = modulators of CIT2-GFP expression in yeast, primary screen, S. cerevisiae, GFP fusion, multiplex flow cytometry (AID 1870); conditions: 3 h, at 10 µM, stronger effect = higher value;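 also: barcoded CIT2-GFP strain pooled with four other GFP strains with rapamycin as positive control; median GFP fluorescence per well over plate mean of DMSO wells so 100% = DMSO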
# [4] = modulators of LAP4-GFP expression in yeast, primary screen, S. cerevisiae, multiplex flow cytometry (AID 1873;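 active = GFP signal, as percent of the solvent control, above the screen mean plus 3 SD, about 149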); conditions: 3 h, at 10 µM, stronger effect = higher value
# [5] = modulators of AGP1-GFP expression in yeast TOR pathway, primary screen, cell-based, multiplex flow cytometry, S. cerevisiae (AID 1887;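 active = GFP signal above the screen-wide mean plus 3 SD, that is over about 124.5% of the solvent control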;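 also: AGP1-GFP fusion strain of S. cerevisiae within a five-strain barcoded multiplex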); conditions: 3 h, at 10 µM, stronger effect = higher value
# [6] = inhibitors of CD8+ T cell-vesicle binding, pilot screen, LFA-1/ICAM-1 modulator project, MLPCN validation set, flow cytometry (AID 2523;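 active = response below a set limit, under 55% cells CD8-positive and vesicle-bound, and CD8 cells' 90th-percentile brightness under 279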;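 as to vesicle binding response: mean PE anti-B7-1 fluorescence of CD8+ cells relative to row control; 100% = QL9-loaded vesicles with DMSO vehicle in the same plate row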); conditions: 2C mouse CD8+ T cells, at 7 µM, stronger effect = lower value; double positive events: measured here: CD8+/vesicle+ event percentage
# [7] = biological target: Integrin beta-1 (Homo sapiens) + Integrin alpha-4 (Homo sapiens) (UniProt P13612+P05556); assay: inhibition of HUTS-21 binding to VLA-4, pilot screen, VLA-4 allosteric modulator project, U937 cells, HUTS-21 mAb, flow cytometry, validation set (AID 2674;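 active = inhibition above 50%, about 3 SD of the validation set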;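 also: antibody binding induced by the VLA-4 ligand LDV present at three times its Kd; 0% = LDV ligand with antibody and no compound and 100% = antibody without LDV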); conditions: HUTS-21 LIBS mAb binding, at 6.7 µM, stronger effect = higher value, binding induced by LDV ligand
# [8] = superoxide lowering in aged yeast cells, pilot screen, validation compound set (AID 2706;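 active = superoxide response below 65% of plate, a cut near 3 SD across the whole screen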;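 also: yeast exposed to compound for one week at 30 degrees C before staining; 100% = mean of all compound wells on the same plate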); conditions: S. cerevisiae aging, superoxide DHE fluorescence; at 10 µM; stronger effect = lower value
# [9] = biological target: Beta-adrenergic receptor kinase 1 (Homo sapiens) (UniProt P25098); assay: GRK2 binders displacing RNA aptamer, biochemical, validation, human GRK2, bead flow cytometry (AID 488806;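 active = aptamer binding inhibition above 30%, about 3 SD of noise from non-fluorescent compounds; inactive = inhibition at or below 30%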); conditions: bead-bound GRK2, FAM-aptamer displacement, at 10 µM, stronger effect = higher value
# [10] = biological target: Beta-2 adrenergic receptor (Homo sapiens) (UniProt P07550); assay: beta2AR agonists driving receptor internalization, pilot screen, cell-based, FAP fluorogen, flow cytometry, validation set (AID 504459;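 active = percent response above 42, roughly 3 SD of non-fluorescent test compounds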;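 also: agonist-driven loss of surface beta2AR via internalization measured by FAP dye flow cytometry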); conditions: Am2.2-beta2AR cells, FAP surface receptor flow cytometry; at 10 µM; stronger effect = higher value
# [11] = biological target: AP-2 complex subunit beta (Homo sapiens) (UniProt P63010); assay: inhibitors of arrestin peptide binding to AP2, pilot screen, biochemical, validation set, GST-AP2 beads, flow cytometry (AID 504541;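 active = inhibition above 54%, about 3 SD of non-fluorescent compounds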;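 also: AP2 carries R879A mutation and is captured from E. coli lysate; bead-bound FITC arrestin peptide fluorescence measuring arrestin peptide binding to AP2; 0% = DMSO wells and 100% = excess unlabeled arrestin peptide control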); conditions: FITC arrestin peptide, at 10 µM, stronger effect = higher value, AP2 beta2 appendage fragment, R879A mutant
# [12] = yeast V-ATPase proton transport modulators, S. cerevisiae, pHLuorin, HTS validation (AID 504600; in the data active = response above about 15%;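 also: plate controls were DMSO for no effect and reference compound for full effect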); conditions: S. cerevisiae pHLuorin cytosolic pH, at 10 µM, stronger effect = higher value
# [13] = system: anti-desmoglein-3 scFv antibody binding to human DSG3; assay: inhibitors of anti-DSG3 scFv binding to DSG3, pilot screen, biochemical, validation compound set, bead-based, flow cytometry (AID 588368;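 active = binding below the plate cutoff, the plate median minus 3 SD, with a reading above zero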;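 also: signal is the median channel fluorescence of bead-bound GFP antibody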); conditions: Protein G beads, DSG3-Fc, scFv-GFP binding, at 10 µM, stronger effect = lower value
# [14] = inhibitors of fungal efflux pumps CDR1, CDR2, MDR1, pilot screen, validation compound set, multiplex, phenotypic (AID 588506;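 active = efflux inhibition above 0.42, the validation set average plus 4 SD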;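 also: Nile Red retained in cells so higher fluorescence means more efflux inhibition; 0 = negative control wells and 1 = enniatin B 25 µM full block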); conditions: S. cerevisiae pump-expressing triplex, Nile Red efflux flow cytometry; at 10 µM; stronger effect = higher value; the pumps come from Candida albicans
# [15] = biological target: ATP-binding cassette sub-family B member 6 (Homo sapiens) (UniProt Q9NP58); assay: ABCB6 transporter inhibitors, pilot screen, K562-ABCB6 cells, flow cytometry, validation set (AID 588550;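 active = inhibition above the screen-wide mean plus 3 SD, about 51%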;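 also: 0% = DMSO wells and 100% = benzethonium chloride 70 µM positive control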); conditions: K562-ABCB6 porphyrin accumulation, 1 h, at 10 µM, stronger effect = higher value
# [16] = promoters of myeloid differentiation in arrested cells, primary screen, cell-based, GFP/MAC1 double positive, flow cytometry, validation set (AID 588685;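 active = differentiation response of at least 50%, scaled between solvent and reference control, from cells with both markers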;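 also: compound exposure lasts four days before antibody staining and flow analysis; 0% = DMSO wells and 100% = 5 µM fulvestrant positive control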); conditions: ER-HoxA9 marrow cells, stronger effect = higher value, normalized: vehicle 0, fulvestrant 100
# Sequence of Beta-adrenergic receptor kinase 1 (Homo sapiens) (P25098 whole entry, looked up): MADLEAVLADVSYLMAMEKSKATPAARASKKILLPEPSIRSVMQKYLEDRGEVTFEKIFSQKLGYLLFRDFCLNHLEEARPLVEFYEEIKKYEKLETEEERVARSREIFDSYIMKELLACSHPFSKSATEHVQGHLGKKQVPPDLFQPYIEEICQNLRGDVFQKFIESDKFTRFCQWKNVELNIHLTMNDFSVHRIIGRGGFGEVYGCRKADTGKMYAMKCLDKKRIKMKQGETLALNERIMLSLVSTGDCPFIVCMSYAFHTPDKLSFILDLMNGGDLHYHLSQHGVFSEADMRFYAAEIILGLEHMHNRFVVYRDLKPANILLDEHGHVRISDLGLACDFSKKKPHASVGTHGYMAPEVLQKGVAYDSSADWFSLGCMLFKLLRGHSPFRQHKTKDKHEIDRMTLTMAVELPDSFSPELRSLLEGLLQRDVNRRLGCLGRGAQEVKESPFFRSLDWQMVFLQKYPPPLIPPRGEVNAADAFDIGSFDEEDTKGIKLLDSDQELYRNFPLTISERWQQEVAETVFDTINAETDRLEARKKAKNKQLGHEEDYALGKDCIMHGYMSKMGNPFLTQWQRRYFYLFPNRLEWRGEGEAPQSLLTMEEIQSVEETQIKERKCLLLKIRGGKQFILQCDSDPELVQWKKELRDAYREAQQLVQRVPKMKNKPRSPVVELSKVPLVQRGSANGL
# Sequence of ATP-binding cassette sub-family B member 6 (Homo sapiens) (Q9NP58 whole entry, looked up): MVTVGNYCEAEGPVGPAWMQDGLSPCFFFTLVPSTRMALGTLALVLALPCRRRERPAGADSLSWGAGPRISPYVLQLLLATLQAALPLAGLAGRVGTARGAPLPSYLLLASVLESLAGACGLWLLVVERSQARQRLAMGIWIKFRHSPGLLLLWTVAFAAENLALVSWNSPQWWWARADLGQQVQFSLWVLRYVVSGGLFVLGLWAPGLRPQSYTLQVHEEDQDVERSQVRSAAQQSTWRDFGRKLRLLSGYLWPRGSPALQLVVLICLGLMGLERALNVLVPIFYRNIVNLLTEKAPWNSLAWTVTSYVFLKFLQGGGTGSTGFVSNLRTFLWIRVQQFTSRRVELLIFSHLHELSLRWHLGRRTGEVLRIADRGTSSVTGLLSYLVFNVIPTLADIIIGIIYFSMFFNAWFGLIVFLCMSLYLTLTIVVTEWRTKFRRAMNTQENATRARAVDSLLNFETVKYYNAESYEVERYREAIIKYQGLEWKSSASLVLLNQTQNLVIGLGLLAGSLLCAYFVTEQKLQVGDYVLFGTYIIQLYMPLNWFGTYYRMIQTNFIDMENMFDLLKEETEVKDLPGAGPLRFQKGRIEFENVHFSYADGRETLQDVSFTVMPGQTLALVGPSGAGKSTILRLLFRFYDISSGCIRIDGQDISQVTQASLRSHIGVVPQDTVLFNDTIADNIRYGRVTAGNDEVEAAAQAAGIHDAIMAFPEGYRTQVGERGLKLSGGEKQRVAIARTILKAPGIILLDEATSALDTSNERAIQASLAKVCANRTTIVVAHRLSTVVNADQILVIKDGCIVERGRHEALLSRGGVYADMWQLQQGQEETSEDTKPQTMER
# Sequence of Beta-2 adrenergic receptor (Homo sapiens) (P07550 whole entry, looked up): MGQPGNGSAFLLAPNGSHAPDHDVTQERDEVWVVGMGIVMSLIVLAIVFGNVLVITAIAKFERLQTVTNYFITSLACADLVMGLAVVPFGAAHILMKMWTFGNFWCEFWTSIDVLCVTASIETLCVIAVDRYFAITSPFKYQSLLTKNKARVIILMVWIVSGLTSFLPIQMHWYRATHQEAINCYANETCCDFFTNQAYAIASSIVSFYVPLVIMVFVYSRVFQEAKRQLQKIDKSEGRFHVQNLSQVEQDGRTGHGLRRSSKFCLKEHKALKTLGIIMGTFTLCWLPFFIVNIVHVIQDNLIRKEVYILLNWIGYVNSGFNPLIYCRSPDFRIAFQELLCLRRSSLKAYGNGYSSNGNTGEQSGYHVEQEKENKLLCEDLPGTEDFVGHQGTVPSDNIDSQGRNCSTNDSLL
# Sequence of Integrin beta-1 (Homo sapiens) + Integrin alpha-4 (Homo sapiens) (P05556 whole entry, looked up): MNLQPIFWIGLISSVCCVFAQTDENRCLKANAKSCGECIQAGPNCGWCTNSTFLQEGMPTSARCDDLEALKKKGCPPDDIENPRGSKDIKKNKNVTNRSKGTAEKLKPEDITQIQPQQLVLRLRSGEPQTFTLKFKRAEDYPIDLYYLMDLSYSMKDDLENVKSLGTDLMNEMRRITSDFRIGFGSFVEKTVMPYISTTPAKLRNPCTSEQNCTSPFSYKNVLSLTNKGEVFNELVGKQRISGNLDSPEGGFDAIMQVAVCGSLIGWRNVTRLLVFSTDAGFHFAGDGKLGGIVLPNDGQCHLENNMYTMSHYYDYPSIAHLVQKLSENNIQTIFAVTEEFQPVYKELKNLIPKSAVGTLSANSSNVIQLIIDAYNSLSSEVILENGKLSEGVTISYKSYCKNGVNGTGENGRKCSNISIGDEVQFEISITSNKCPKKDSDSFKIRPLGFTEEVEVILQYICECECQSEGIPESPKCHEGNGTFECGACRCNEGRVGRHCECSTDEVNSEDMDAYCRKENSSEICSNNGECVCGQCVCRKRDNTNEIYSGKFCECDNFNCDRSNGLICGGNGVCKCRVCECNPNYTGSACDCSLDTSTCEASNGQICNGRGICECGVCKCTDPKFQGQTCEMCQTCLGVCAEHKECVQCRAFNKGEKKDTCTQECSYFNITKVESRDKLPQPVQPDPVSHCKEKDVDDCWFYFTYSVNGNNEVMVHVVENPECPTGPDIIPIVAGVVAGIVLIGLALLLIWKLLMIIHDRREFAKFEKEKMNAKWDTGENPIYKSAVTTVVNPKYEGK
# Sequence of Integrin beta-1 (Homo sapiens) + Integrin alpha-4 (Homo sapiens) (P13612 whole entry, looked up): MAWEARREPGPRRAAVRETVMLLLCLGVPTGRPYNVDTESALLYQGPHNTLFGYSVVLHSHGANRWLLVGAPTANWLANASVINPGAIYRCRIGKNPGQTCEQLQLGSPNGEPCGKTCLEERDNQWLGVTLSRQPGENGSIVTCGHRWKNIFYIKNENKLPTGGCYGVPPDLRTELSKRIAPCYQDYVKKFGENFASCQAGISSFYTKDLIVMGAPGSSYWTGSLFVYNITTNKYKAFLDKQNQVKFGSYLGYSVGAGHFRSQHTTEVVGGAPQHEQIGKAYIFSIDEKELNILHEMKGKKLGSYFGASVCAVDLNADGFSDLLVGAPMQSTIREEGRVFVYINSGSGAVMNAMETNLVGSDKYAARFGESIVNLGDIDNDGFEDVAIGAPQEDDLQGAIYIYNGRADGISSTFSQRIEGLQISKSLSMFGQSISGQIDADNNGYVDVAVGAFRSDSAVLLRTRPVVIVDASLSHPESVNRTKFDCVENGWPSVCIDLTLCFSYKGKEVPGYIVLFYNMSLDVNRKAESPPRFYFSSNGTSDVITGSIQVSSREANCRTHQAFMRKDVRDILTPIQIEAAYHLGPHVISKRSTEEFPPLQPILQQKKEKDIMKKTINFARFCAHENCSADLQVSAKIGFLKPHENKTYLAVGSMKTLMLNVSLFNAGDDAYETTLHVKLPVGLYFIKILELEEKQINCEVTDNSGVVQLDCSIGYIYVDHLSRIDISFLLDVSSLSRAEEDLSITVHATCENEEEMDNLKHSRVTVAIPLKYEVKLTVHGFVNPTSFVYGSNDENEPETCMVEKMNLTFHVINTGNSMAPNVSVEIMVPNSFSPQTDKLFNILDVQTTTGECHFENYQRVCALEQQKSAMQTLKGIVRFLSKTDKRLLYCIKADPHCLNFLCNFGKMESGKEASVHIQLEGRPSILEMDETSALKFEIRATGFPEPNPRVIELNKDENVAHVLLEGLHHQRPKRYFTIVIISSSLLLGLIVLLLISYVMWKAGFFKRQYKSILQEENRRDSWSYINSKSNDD
# Sequence of AP-2 complex subunit beta (Homo sapiens) (P63010 whole entry, looked up, the tested form may be a part, one chain of several): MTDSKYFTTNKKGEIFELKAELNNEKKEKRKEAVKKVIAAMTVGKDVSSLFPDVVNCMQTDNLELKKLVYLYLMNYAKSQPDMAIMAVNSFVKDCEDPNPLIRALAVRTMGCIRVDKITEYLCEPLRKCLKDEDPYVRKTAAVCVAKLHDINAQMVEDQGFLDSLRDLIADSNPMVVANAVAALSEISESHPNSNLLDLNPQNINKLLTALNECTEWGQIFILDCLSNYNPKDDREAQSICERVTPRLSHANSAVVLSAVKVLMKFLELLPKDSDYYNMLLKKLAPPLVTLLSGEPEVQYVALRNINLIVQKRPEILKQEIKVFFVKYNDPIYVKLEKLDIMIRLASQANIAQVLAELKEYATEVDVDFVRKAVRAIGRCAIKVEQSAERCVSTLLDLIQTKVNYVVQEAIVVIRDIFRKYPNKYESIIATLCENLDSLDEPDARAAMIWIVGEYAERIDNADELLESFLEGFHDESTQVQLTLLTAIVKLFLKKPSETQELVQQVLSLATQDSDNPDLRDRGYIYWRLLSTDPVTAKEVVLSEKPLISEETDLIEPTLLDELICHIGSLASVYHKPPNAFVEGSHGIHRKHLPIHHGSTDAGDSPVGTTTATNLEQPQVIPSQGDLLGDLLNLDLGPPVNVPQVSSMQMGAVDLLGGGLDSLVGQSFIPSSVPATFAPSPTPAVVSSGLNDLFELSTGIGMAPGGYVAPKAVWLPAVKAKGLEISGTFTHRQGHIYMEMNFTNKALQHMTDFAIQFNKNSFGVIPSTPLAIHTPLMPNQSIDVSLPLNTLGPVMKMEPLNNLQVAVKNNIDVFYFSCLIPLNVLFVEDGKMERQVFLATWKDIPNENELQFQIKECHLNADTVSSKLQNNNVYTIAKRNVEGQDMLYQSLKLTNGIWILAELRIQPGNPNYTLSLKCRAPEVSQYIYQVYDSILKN
SMILES,percent of DMSO control GFP [1],GFP response vs DMSO [2],percent response of DMSO control [3],GFP response vs DMSO [4],"GFP response, % of DMSO [5]",double positive events [6] [%],vesicle binding response [6],inhibition [7],superoxide response (% of plate) [8],aptamer binding inhibition [9],response [10],inhibition [11],response [12],binding (% of control) [13],efflux inhibition (fraction of control) [14],inhibition [15],differentiation response [16]
Cc1ccc(C2CC(c3cccs3)=NN2C(=O)c2ccco2)o1 (stereo not drawn),92.6% (inactive),87.6% (inactive),89.3% (inactive),82.8% (inactive),87% (inactive),62.2,135% (inactive),2.93% (inactive),106% (inactive),-1% (inactive),-25.7% (inactive),-17.3% (inactive),-7.57% (inactive),107% (inactive),0.275 (inactive),-1% (inactive),1.28% (inactive)
COc1ccc2[nH]c3c(=O)n(/N=C/[C@H]4C(C)C=C(C)CC4C)c(=O)[nH]c3c2c1 (stereo partly drawn),99.9% (inactive),109% (inactive),92% (inactive),107% (inactive),102% (inactive),57.4,6260% (inactive),6.4% (inactive),95.3% (inactive),3% (inactive),5.28% (inactive),32.4% (inactive),-6.18% (inactive),98.7% (inactive),0.22 (inactive),1% (inactive),-28% (inactive)
O=C(N/N=C/c1ccc([N+](=O)[O-])o1)c1ccc(O)cc1,103% (inactive),118% (inactive),112% (inactive),77.6% (inactive),97.5% (inactive),47.6,209% (inactive),-21.7% (inactive),136% (inactive),-1% (inactive),-5.96% (inactive),-8.31% (inactive),4% (inactive),110% (inactive),0.12 (inactive),8% (inactive),14.7% (inactive)
COc1cc2cc(C(=O)O)[nH]c2c(OC)c1OC,102% (inactive),106% (inactive),96.6% (inactive),106% (inactive),99.5% (inactive),61,187% (inactive),-1.49% (inactive),112% (inactive),0% (inactive),-2.07% (inactive),-16.9% (inactive),-0.34% (inactive),98.7% (inactive),-0.32 (inactive),-4% (inactive),8.06% (inactive)
Cc1ccc2c(c1)C1OCCC1C1N2C(=O)C2C(C(=O)O)C3C=CC21O3 (stereo not drawn),104% (inactive),107% (inactive),110% (inactive),106% (inactive),107% (inactive),62.2,207% (inactive),11% (inactive),106% (inactive),11% (inactive),0.35% (inactive),41.7% (inactive),3.53% (inactive),101% (inactive),-0.32 (inactive),11% (inactive),-13.3% (inactive)
CCOc1ccc(N2C(=O)CC(NCCNc3ccc([N+](=O)[O-])cn3)C2=O)cc1 (stereo not drawn),103% (inactive),95.6% (inactive),106% (inactive),98% (inactive),93% (inactive),53.2,145% (inactive),15% (inactive),94.4% (inactive),0% (inactive),1.65% (inactive),-8.05% (inactive),4.15% (inactive),98.8% (inactive),0.06 (inactive),8% (inactive),-4.57% (inactive)
CC(C)CN(C)Cc1c(C(=O)N2CCc3ccccc3C2)nc2ccc(Cl)cn12,105% (inactive),103% (inactive),107% (inactive),98% (inactive),105% (inactive),62.4,147% (inactive),8.29% (inactive),99.2% (inactive),0% (inactive),-16.8% (inactive),20.6% (inactive),-4% (inactive),104% (inactive),0.22 (inactive),11% (inactive),-13.3% (inactive)
O=C(NCCO)c1ccc(Cl)c(Cl)c1,103% (inactive),104% (inactive),102% (inactive),99.1% (inactive),107% (inactive),59.4,97% (inactive),-11.8% (inactive),105% (inactive),-1% (inactive),-1.25% (inactive),-1.25% (inactive),0.22% (inactive),104% (inactive),0.78 (active),9% (inactive),-10.4% (inactive)
O=c1[nH]c(=O)n([C@H]2C[C@H](O)[C@@H](CO)O2)cc1C(F)(F)F,103% (inactive),101% (inactive),97.8% (inactive),94% (inactive),94.8% (inactive),58.6,48.9% (inactive),-11.9% (inactive),108% (inactive),1% (inactive),-1.49% (inactive),13.9% (inactive),-1.8% (inactive),100% (inactive),0.02 (inactive),1% (inactive),-1.71% (inactive)
